Results as given in the supplement of paper PMC6992640.
± gives the standard deviation of the averaged measurements.

The molecules below were run on WHIM30 (cells of a triple-negative basal-like breast cancer xenograft) (assay: cell viability (% of vehicle); higher = less cytotoxic). Conditions: 1 µM; 72 h.

SMILES	cell viability
O=C(NC1CCN(CCCCC2(C(=O)NCC(F)(F)F)c3ccccc3-c3ccccc32)CC1)c1ccccc1-c1ccc(C(F)(F)F)cc1 [Lomitapide]	63.8
CCCCCCCCOc1ccccc1C(=O)Nc1ccc(C(=O)OCC[N+](C)(CC)CC)cc1.[Br-] [Otilonium Bromide]	90.7
COc1cc(Nc2c(C#N)cnc3cc(OCCCN4CCN(C)CC4)c(OC)cc23)c(Cl)cc1Cl [Bosutinib (SKI-606)]	68.4
CNC(=O)c1cc(Oc2ccc(NC(=O)Nc3ccc(Cl)c(C(F)(F)F)c3)c(F)c2)ccn1 [Regorafenib]	89.9
COC1=C(OC)C(=O)C(CCCCCCCCCCO)=C(C)C1=O [Idebenone]	94.5
Nc1ncn(C2OC(CO)C(O)C2O)c(=O)n1 (configuration not stated) [5-Azacytidine]	93.9
CC(C)C[C@H](NC(=O)[C@H](Cc1ccccc1)NC(=O)c1cnccn1)B(O)O [Bortezomib]	24
CC(C)Nc1cc(-c2c[nH]c(C(=O)NC(CO)c3cccc(Cl)c3)c2)c(Cl)cn1 (configuration not stated)	78.4
COc1cc(Nc2ncc(F)c(Nc3ccc4c(n3)N(COP(=O)(O)O)C(=O)C(C)(C)O4)n2)cc(OC)c1OC [Fostamatinib (R788)]	112
CNCCCC12CCC(c3ccccc31)c1ccccc12.Cl [Maprotiline HCl]	83.3
COc1cc(C(=O)O)ccc1NC(=O)C1NC(CC(C)(C)C)C(C#N)(c2ccc(Cl)cc2F)C1c1cccc(Cl)c1F (configuration not stated)	91.3
CC(NCCCc1cccc(C(F)(F)F)c1)c1cccc2ccccc12 (configuration not stated) [Cinacalcet]	83.9
Cl.Clc1ccccc1CN1CCc2sccc2C1 [Ticlopidine HCl]	91.9

What follows are molecules tested on HCI01 (cells of a triple-negative basal-like breast cancer xenograft) in the same assay as above. Conditions: 10 µM; 72 h.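 Further: PDX cells carrying CMV promoter-driven luciferase, viability read as total photon flux per second by IVIS imaging following D-luciferin, vehicle control 0.1% DMSO.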

SMILES	cell viability
Cc1ccc(-n2[nH]c(C)c(NN=C3C=CC=C(c4cccc(C(=O)O)c4)C3=O)c2=O)cc1C [Eltrombopag]	28.3 ± 15
Oc1c(Cl)cc(Cl)c2cccnc12 [Chloroxine]	36.5 ± 3.6
CCN(CC)CCCC(C)Nc1ccnc2cc(Cl)ccc12.O=P(O)(O)O.O=P(O)(O)O (configuration not stated) [Chloroquine diphosphate]	75.4 ± 4.4
COC(=O)NC(C(=O)NC(Cc1ccccc1)C(O)CN(Cc1ccc(-c2ccccn2)cc1)NC(=O)C(NC(=O)OC)C(C)(C)C)C(C)(C)C (configuration not stated) [Atazanavir]	88.35 ± 0.71
COc1cc2nccc(Oc3ccc(NC(=O)C4(C(=O)Nc5ccc(F)cc5)CC4)cc3)c2cc1OC.O=C(O)CC(O)C(=O)O [Cabozantinib malate (XL184)]	88.7 ± 13
O=C(C=Cn1cnc(-c2cc(C(F)(F)F)cc(C(F)(F)F)c2)n1)NNc1cnccn1	41.9 ± 24
Nc1ccn(C2OC(CO)C(O)C2O)c(=O)n1 (configuration not stated) [Cytarabine]	65 ± 1.2
CO[C@H]1/C=C/O[C@@]2(C)Oc3c(C)c(O)c4c(O)c(c(/C=N/N5CCN(C6CCCC6)CC5)c(O)c4c3C2=O)NC(=O)/C(C)=C\C=C\[C@H](C)[C@H](O)[C@@H](C)[C@@H](O)[C@@H](C)[C@H](OC(C)=O)[C@@H]1C [Rifapentine]	47.7 ± 28
CS(=O)(=O)O.Cc1c(O)cccc1C(=O)NC(CSc1ccccc1)C(O)CN1CC2CCCCC2CC1C(=O)NC(C)(C)C (configuration not stated) [Nelfinavir Mesylate]	64.3 ± 30
CCN(CC)CCNC(=O)c1c(C)[nH]c(C=C2C(=O)Nc3ccc(F)cc32)c1C.O=C(O)CC(O)C(=O)O [Sunitinib malate]	37.7 ± 18
N.N.O=C([O-])C1(C(=O)[O-])CCC1.[Pt+2] [Carboplatin]	82.1 ± 6.4
CC(NCCCc1cccc(C(F)(F)F)c1)c1cccc2ccccc12.Cl (configuration not stated) [Cinacalcet HCl]	38.8 ± 2.6
COC(=O)c1ccc2c(c1)NC(=O)C2=C(Nc1ccc(N(C)C(=O)CN2CCN(C)CC2)cc1)c1ccccc1 [Nintedanib (BIBF 1120)]	70.5 ± 19
COc1cc(C(=O)NS(=O)(=O)c2ccccc2C)ccc1Cc1cn(C)c2ccc(NC(=O)OC3CCCC3)cc12 [Zafirlukast]	24.1 ± 0.82
